CYP2C19 activ: increases human CYP2C19 enzyme activity; P33261; recombinant CYP2C19, luciferin-H EGE luminescence; active compounds read high; 0 = fully inhibited enzyme, 1 = untreated enzyme; activation factor at 5 µM; 96,000 tested, under 10 active; AID 1025;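 active = activation factor of at least 2 at 5 µM in the primary screen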;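 note: 0 = wells with 2.5 mM tranylcypromine and 1 = vehicle-only wells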
Pyk2 oligo antag: blocks oligomerization of human Pyk2 in cells; Q14289; Q293 cells, Pyk2 FERM NanoBiT luminescence; active compounds read low; z-score (the deposit names both 25 µM and 10 µM); 99,000 tested, 0.83% active; AID 1347419;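 active = Z-score of -3 or lower, scaled per plate to the spread of control and sample wells; inactive = z-score above -3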;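 note: negative z-score means lost luminescence so less FERM oligomerization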
CYP2C19 inhib: blocks human cytochrome P450 2C19; P33261; CYP2C19 Supersomes, luciferin-H EGE luminescence, 30 min; inhibition, % at 5 µM; 96,000 tested, 21% active;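 active = CYP2C19 inhibition above a set limit at 5 µM in the primary screen, cut at about 50% in these data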;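 note: plate controls were negative control wells for no effect and 2.5 mM tranylcypromine positive control for full effect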
CYP2C9 inhib: human CYP2C9 inhibition. inhibition, % at 5 µM. 96,000 tested, 20% active. P11712. CYP2C9 Supersomes, luciferin-H conversion, luminescence;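 active = blocking of liver enzyme CYP2C9 beyond about 50% at 5 µM, limit read from the data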
Cav32 inh: inhibitors of human Cav3.2 T-type calcium channel | O95180 | 100,000 tested, 4% active | B-score at 10 µM | AID 449739 | Cav3.2-expressing cells, Fluo-4 calcium fluorescence FDSS; active compounds read low;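 active = single-dose well whose peak fluorescence ratio is a statistical outlier from its plate by either plate-standardised score or position-corrected B-score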
Target sequence (O95180 whole entry, looked up): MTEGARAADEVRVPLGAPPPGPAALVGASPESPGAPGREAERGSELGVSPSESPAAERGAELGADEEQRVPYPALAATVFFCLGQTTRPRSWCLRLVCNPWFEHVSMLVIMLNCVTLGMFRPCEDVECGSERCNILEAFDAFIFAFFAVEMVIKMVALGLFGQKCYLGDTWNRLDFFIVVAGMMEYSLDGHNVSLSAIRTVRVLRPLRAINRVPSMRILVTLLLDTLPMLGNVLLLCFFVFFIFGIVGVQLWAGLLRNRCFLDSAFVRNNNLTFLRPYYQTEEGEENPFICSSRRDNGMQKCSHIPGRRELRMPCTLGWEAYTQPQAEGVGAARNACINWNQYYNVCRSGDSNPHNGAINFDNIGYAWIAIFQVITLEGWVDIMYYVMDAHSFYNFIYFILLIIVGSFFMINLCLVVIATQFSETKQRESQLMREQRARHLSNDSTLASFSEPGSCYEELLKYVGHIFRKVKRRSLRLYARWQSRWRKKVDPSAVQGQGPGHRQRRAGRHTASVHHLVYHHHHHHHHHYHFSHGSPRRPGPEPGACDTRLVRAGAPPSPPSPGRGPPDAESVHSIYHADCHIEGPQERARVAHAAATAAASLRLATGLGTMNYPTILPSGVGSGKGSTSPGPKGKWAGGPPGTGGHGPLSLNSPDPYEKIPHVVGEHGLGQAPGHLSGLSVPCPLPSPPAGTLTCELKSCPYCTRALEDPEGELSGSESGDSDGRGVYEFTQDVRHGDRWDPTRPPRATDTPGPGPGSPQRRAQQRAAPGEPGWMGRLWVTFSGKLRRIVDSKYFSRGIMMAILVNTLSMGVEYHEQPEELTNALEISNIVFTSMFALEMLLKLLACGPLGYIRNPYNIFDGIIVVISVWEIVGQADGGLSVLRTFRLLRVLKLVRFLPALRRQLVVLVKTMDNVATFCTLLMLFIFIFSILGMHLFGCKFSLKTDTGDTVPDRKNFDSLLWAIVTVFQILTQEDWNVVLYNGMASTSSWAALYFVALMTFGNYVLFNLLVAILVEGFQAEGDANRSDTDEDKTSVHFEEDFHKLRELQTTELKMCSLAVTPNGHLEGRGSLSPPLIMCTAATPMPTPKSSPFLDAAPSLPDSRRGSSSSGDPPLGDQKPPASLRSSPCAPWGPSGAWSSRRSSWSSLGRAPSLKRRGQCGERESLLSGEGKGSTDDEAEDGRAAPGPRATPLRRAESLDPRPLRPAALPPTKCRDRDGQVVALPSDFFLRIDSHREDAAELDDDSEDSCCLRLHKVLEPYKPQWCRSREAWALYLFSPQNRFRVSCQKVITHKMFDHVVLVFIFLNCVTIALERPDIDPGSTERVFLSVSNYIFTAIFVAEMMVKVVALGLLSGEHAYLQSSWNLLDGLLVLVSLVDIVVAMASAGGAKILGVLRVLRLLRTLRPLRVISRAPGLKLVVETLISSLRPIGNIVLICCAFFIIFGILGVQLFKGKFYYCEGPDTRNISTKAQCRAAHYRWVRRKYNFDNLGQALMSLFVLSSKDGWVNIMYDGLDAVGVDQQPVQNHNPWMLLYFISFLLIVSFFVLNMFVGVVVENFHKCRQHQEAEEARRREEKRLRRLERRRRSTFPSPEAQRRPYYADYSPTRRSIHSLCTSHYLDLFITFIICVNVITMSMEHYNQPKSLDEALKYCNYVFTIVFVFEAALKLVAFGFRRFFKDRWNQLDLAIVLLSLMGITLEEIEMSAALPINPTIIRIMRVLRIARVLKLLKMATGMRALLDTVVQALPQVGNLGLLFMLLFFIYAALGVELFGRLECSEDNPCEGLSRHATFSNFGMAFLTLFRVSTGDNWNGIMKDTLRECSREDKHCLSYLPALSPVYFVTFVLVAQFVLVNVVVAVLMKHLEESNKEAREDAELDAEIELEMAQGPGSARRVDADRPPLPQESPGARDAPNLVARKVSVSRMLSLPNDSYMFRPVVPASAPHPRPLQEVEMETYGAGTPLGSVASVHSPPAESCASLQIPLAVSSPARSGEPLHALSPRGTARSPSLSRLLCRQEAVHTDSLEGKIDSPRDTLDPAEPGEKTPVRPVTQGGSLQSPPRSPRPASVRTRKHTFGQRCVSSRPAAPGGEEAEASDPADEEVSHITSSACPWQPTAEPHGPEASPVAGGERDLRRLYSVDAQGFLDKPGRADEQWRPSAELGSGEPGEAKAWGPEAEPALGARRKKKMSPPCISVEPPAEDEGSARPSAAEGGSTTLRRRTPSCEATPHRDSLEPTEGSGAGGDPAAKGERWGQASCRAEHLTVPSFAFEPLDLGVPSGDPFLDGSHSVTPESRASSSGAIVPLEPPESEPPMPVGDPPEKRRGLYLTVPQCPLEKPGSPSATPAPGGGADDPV
CYP2C9 activ: CYP2C9 (human) activation; P11712; recombinant CYP2C9, luciferin-H conversion, luminescence; active compounds read high; factor 1 = untreated enzyme, 0 = blocked; activation factor at 5 µM; 96,000 tested, 1.4% active;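 active = activation factor of 2 or more for CYP2C9 at a 5 µM dose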;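 note: 0 = sulfaphenazole-blocked wells and 1 = vehicle-only wells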
The depositor's hits bear a star; x = no result shown. Only some compounds are listed: those with a hit (about 27% of all), similar ones and a draw of the others.

SMILES	CYP2C19 activ	Pyk2 oligo antag	CYP2C19 inhib	CYP2C9 inhib	Cav32 inh	CYP2C9 activ
CC(CCc1ccccc1)NC(=O)C1CCN(S(=O)(=O)N2CCOCC2)CC1 (stereo not drawn)	x	0.21	x	x	x	x
CCCOc1ccc(N2C(=O)CC(NCc3ccncc3)C2=O)cc1 (stereo not drawn)	0.3	-1.2	68*	67*	0.16	0.3
Cc1nc2ccc(NC(=O)c3c(-c4ccccc4)noc3C)cc2s1	0.6	0.01	38	41	-0.14	0.6
CCOc1ccc(NS(=O)(=O)c2ccc(OCC(=O)N3CCCC3)cc2)cc1	1	0	2	6	0.24	0.9
O=C(C1CCC(=O)N1Cc1ccccc1Cl)N1CCN(c2cccc(Cl)c2)CC1 (stereo not drawn)	0.9	0.63	14	21	-2.5	0.8
C/C=C1\COC(C(=O)NCc2ccccc2)(C(F)(F)F)C=C1C=C(C)C (stereo not drawn)	x	x	x	x	-3.5	x
Cn1c(NC(=O)C(C)(C)Oc2ccc(Cl)cc2)cc(=O)n(C)c1=O	0	x	98*	25	-0.022	0.8
COc1ccc(-c2cnn3c4c(c(C)nc23)CCN4C(C)C)cc1OC	1.1	-1.4	-8	8	0.93	0.9
O=C(Nc1ccccc1)N(Cc1ccccc1)C1=NCCS1	0.9	0.65	12	56*	0.34	0.4
CN1CCN(C(=O)CCC(=O)c2ccc(F)cc2)CC1	1	0.18	2	-12	0.5	1.1
O=C(OCc1nc2ccccc2s1)C1CCN(S(=O)(=O)c2cccs2)CC1	0.2	1.9	82*	95*	1.5	0
CCOC(=O)N1CCC(NC(=O)c2cnn3cccnc23)CC1	1	-0.5	-5	24	0.022	0.8
COCCn1nnnc1C(c1ccc(O)c(OC)c1)N1CCc2ccccc2C1 (stereo not drawn)	0.7	0.76	31	28	x	0.7
CCOC(=O)c1sc2nc(NC(=O)C3CC3)sc2c1C	0.5	x	53*	30	-1.1	0.7
O=C(CCCC(=O)N(CC(=O)NC1CCCC1)Cc1ccc2c(c1)OCO2)Nc1ccccn1	0.4	1.1	60*	60*	1.1	0.4
COC(=O)c1sc(S(=O)(=O)N2CCC(C)CC2)c(C(=O)OC)c1C	0.6	-1.5	40	46	-1.4	0.5
COC(=O)C1=C(C(=O)OC)[C@@H]2Nc3ccccc3[C@@]23C[C@@H](C(=O)OC)N(C(=O)NC2CCCCC2)C3=N1	x	x	x	x	-2	x
Cc1onc(-c2c(F)cccc2Cl)c1C(=O)Nc1cccc(Cn2cccn2)c1	0.8	-0.81	23	52*	-1.2	0.5
COC(=O)c1sccc1NC(=O)c1ccc(OC)c(OC)c1	0.9	-1.4	11	17	-1.3	0.8
CCc1sc(C(=O)NC2CCN(C)CC2)cc1Br	1	-0.72	-4	39	0.98	0.6
COc1ccc(C2=NN(C(=O)c3cccc([N+](=O)[O-])c3)C(c3cccc([N+](=O)[O-])c3)C2)cc1 (stereo not drawn)	0.9	1.9	8	44	-0.14	0.6
CC1=CCC2C(=O)N(c3cc(C)on3)C(=O)C2C1 (stereo not drawn)	x	1.3	x	x	0.66	x
c1ccc(N2CCN(Cc3ccsc3)CC2)nc1	0.8	0.7	17	5	-0.35	1
COc1cc(NC(=O)C2CCN(S(=O)(=O)c3cnc[nH]3)CC2)cc(OC)c1OC	0.8	0.86	20	72*	0.48	0.3
O=C(CSc1cccc(C(F)(F)F)c1)Nc1ccc(Cl)cc1Cl	0	1.1	96*	-68	-0.64	1.7
SMILES	CYP2C19 activ	Pyk2 oligo antag	CYP2C19 inhib	CYP2C9 inhib	Cav32 inh	CYP2C9 activ
CCOC(=O)C1CCN(C(=O)Nc2ccc(OC)c(OC)c2)CC1	0.9	0.19	5	-12	0.45	1.1
CCOC(=O)CSc1nnc(-c2ccoc2C)n1-c1ccc(OCC)cc1	0.1	2	92*	82*	-2.9	0.2
Cc1nc2ccccc2n1S(=O)(=O)N(C)C	0.8	-0.65	19	20	-0.24	0.8
Cn1cccc1Cc1nnc(SCC(=O)NCc2ccccc2Cl)n1-c1ccc(F)cc1	0.5	x	52*	62*	-3.7	0.4
CCCN1CNC(=S)N(c2cc(C)ccc2C)C1	x	0.09	x	x	0.39	x
COc1cccc(C2C(C#N)=C(N)OC(C(C)(C)C)=C2C#N)c1 (stereo not drawn)	0.2	0.44	85*	94*	0.35	0.1
COCCN1CN=C(Nc2nc3ccccc3s2)NC1	0.9	2.4	9	-9	0.17	1.1
NC(=O)CSc1nc2cc3c(cc2c(=O)n1CCCC(=O)NCc1ccc2c(c1)OCO2)OCO3	0.9	-1.1	7	74*	-0.0015	0.3
Cc1ccc2[nH]c(=O)c(CN(CCc3ccccc3)Cc3nnnn3CC3CCCO3)cc2c1 (stereo not drawn)	x	0.47	x	x	-3.6*	x
O=C(Nc1ccc(Cl)c(Cl)c1)N(Cc1cccnc1)Cc1ccco1	0	-2.8	99*	100*	x	0
O=C(COc1ccccc1)Nc1ccc(S(=O)(=O)N2CCCC2)cc1	1.1	x	-10	22	0.25	0.8
Cc1cc(C)cc(OCC(=O)Nc2cccc(-c3nc4ncccc4o3)c2)c1	0.8	x	19	24	-1	0.8
Cc1cc(NC(=O)c2c(F)cccc2Cl)n(-c2nc3ccccc3[nH]2)n1	0.1	-2.3	86*	95*	-1.4	0.1
CCOC(=O)CSc1nnc(CNc2ccccc2Cl)n1-c1ccccc1	0.5	0.48	48	20	-3	0.8
CN(C)S(=O)(=O)N(CC(=O)Nc1ccc(F)c(F)c1)c1ccccc1	0.7	-0.09	28	56*	-0.85	0.4
O=C(CSc1ncn[nH]1)N1CCN(S(=O)(=O)c2ccccc2)CC1	0.5	0.09	49	42	0.29	0.6
O=C(NC1CCCCC1)C(c1ccco1)N(C(=O)C(F)(F)F)C1CC1 (stereo not drawn)	x	3.7	x	x	0.036	x
CN(C)C(=O)Cn1c(SCC(=O)Nc2ccc3c(c2)OCO3)nc2ccccc21	x	-0.75	x	x	0.17	x
COc1ccccc1-c1cc(C(=O)Nc2sc3c(c2C#N)CCC(C)C3)c2ccccc2n1 (stereo not drawn)	1	-2.1	2	7	-0.27	0.9
O=C(c1cnn2c(C(F)F)cc(C3CC3)nc12)N1CCCC1	0.9	-0.89	9	-25	1	1.3
O=C(NC1CCCCC1)C1CC=CCC1C(=O)OCC(Cl)=C(Cl)Cl (stereo not drawn)	0.8	-0.65	17	34	-7.5*	0.7
Cc1nn(-c2ccc(F)cc2)c(Cl)c1/C=C(\CC(=O)O)c1nc2ccccc2s1	1.1	0.22	-12	17	-1.9	0.8
NC(=O)c1c(NC(=O)CSc2nnc(-c3ccccc3)n2CC2CCCO2)sc2c1CCC2 (stereo not drawn)	0.2	-0.08	80*	91*	0.38	0.1
COc1ccc(N(C(=O)C(C)C)S(=O)(=O)c2ccc(Cl)cc2)cc1	0	-0.75	97*	88*	-3.2	0.1
Cc1noc(C)c1COc1ccc(C(=O)NCc2ccccn2)cc1	1.1	0.26	-13	-16	0.026	1.2

Assay outcomes: PubChem BioAssay, several laboratories
